# Laboratory results published in paper PMC11006913.
# Positions count from the first letter of the chain named.
# How the values were obtained:
# Test in all cases: PBM; 200 nM protein, PBS
# Details in all cases: dsDNA, one strand shown
# HOXB4 = HOXB4 (Homo sapiens, UniProt P17483 148-234)
# HOXA2 [1] = target: HOXA2 (Homo sapiens, UniProt O43364 129-215, Y150S)
# HOXA2 [2] = target: HOXA2 (Homo sapiens, UniProt O43364 129-215)
# HOXB6 = HOXB6 (Homo sapiens, UniProt P17509 132-218)
# HOXB9 [3] = target: HOXB9 (Homo sapiens, UniProt P17482 171-250, T197M)
# HOXB9 (Homo sapiens, UniProt P17482 171-250, T197M), sequence (P17482 171-250 T197M): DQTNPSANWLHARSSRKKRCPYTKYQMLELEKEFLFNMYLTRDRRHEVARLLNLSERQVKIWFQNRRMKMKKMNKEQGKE
# PAX4 [4] = target: T1, PAX4 (Homo sapiens, UniProt O43316 9-242, F177Y)
# T1 sequence: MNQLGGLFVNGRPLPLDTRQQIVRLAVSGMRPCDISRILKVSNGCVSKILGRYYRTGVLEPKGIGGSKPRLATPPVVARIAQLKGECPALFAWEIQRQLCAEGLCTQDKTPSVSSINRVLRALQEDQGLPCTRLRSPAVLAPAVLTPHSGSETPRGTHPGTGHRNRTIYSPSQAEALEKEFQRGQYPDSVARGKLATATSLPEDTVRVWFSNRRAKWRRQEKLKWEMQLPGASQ
# HOXC9 [5] = target: HOXC9 (Homo sapiens, UniProt P31274 178-260, K195R)
# HOXC9 (Homo sapiens, UniProt P31274 178-260, K195R), sequence (P31274 178-260 K195R): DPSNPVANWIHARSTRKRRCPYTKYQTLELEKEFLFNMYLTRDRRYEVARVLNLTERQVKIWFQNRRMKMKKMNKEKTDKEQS
# VENTX = target: T2, VENTX (Homo sapiens, UniProt O95231 78-163)
# T2 sequence: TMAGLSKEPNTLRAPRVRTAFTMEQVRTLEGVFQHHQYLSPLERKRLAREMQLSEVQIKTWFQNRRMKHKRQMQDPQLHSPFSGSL
# HOXC10 [6] = target: HOXC10 (Homo sapiens, UniProt Q9NYD6 254-340)
# HOXC10 (Homo sapiens, UniProt Q9NYD6 254-340), sequence (Q9NYD6 254-340): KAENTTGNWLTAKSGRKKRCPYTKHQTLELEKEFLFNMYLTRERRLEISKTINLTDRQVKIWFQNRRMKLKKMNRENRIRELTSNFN
# HOXB9 [7] = target: HOXB9 (Homo sapiens, UniProt P17482 171-250)
# HOXB9 (Homo sapiens, UniProt P17482 171-250), sequence (P17482 171-250): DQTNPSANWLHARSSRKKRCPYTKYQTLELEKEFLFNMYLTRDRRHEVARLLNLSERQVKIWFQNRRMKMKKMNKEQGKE
# HOXC9 [8] = target: HOXC9 (Homo sapiens, UniProt P31274 178-260)
# HOXC9 (Homo sapiens, UniProt P31274 178-260), sequence (P31274 178-260): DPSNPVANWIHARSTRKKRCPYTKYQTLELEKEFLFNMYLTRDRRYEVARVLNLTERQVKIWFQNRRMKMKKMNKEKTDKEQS
# HOXC9 [9] = target: HOXC9 (Homo sapiens, UniProt P31274 178-260, R193K)
# HOXC9 (Homo sapiens, UniProt P31274 178-260, R193K), sequence (P31274 178-260 R193K): as the sequence (P31274 178-260) above, with R16K counted along it
# HOXC10 [10] = target: HOXC10 (Homo sapiens, UniProt Q9NYD6 254-340, K271E)
# HOXC10 (Homo sapiens, UniProt Q9NYD6 254-340, K271E), sequence (Q9NYD6 254-340 K271E): as the sequence (Q9NYD6 254-340) above, with K18E counted along it
# VAX1 = VAX1 (Homo sapiens, UniProt Q5SQQ9 86-172)
# VAX1, sequence (Q5SQQ9 86-172): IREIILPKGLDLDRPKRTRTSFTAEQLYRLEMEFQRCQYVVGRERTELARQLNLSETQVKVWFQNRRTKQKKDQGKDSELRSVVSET
# HOXB9 [11] = target: HOXB9 (Homo sapiens, UniProt P17482 171-250, R186Q)
# HOXB9 (Homo sapiens, UniProt P17482 171-250, R186Q), sequence (P17482 171-250 R186Q): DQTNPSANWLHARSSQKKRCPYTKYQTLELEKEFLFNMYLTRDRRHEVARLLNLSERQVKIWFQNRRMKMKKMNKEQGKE
# HOXC9 [12] = target: HOXC9 (Homo sapiens, UniProt P31274 178-260, R222W)
# HOXC9 (Homo sapiens, UniProt P31274 178-260, R222W), sequence (P31274 178-260 R222W): as the sequence (P31274 178-260) above, with R45W counted along it
# PAX4 [13] = target: T3, PAX4 (Homo sapiens, UniProt O43316 9-242, R200K)
# T3 sequence: T1 sequence with Y169F, R192K
# PAX4 [14] = target: T4, PAX4 (Homo sapiens, UniProt O43316 9-242)
# T4 sequence: T1 sequence with Y169F
# PAX4 [15] = target: T5, PAX4 (Homo sapiens, UniProt O43316 9-242, F177V)
# T5 sequence: T1 sequence with Y169V
# PAX4 [16] = target: T6, PAX4 (Homo sapiens, UniProt O43316 9-242, R227W)
# T6 sequence: T1 sequence with Y169F, R219W
# HOXA2 (Homo sapiens, UniProt O43364 129-215), sequence (O43364 129-215): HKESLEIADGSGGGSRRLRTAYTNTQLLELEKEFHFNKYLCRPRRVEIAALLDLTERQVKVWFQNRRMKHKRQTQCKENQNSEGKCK
# HOXB4, sequence (P17483 148-234): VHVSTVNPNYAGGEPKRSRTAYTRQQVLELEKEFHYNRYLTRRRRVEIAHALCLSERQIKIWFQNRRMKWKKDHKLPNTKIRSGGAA
# HOXB6, sequence (P17509 132-218): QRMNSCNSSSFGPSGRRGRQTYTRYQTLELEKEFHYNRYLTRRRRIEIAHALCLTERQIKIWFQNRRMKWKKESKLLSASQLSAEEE
# HOXA2 (Homo sapiens, UniProt O43364 129-215, Y150S), sequence (O43364 129-215 Y150S): as the sequence (O43364 129-215) above, with Y22S counted along it
sequence,measurement,setting,value
CAATTATC,binding signal,HOXB4,"13 upbm affinity estimate (log intensity, higher = more binding, comparable within an allelic series)"
same,binding signal,HOXA2 [1],"10.9 upbm affinity estimate (log intensity, higher = more binding, comparable within an allelic series)"
same,binding signal,HOXA2 [2],"12.1 upbm affinity estimate (log intensity, higher = more binding, comparable within an allelic series)"
same,binding signal,HOXB6,"11.6 upbm affinity estimate (log intensity, higher = more binding, comparable within an allelic series)"
ATAATTGA,binding signal,HOXB4,"13 upbm affinity estimate (log intensity, higher = more binding, comparable within an allelic series)"
same,binding signal,HOXB9 [3],"9.97 upbm affinity estimate (log intensity, higher = more binding, comparable within an allelic series)"
same,binding signal,PAX4 [4],"11 upbm affinity estimate (log intensity, higher = more binding, comparable within an allelic series)"
same,binding signal,HOXB6,"11.7 upbm affinity estimate (log intensity, higher = more binding, comparable within an allelic series)"
CAATTAAA,binding signal,HOXB9 [3],"10.2 upbm affinity estimate (log intensity, higher = more binding, comparable within an allelic series)"
same,binding signal,HOXC9 [5],"12.9 upbm affinity estimate (log intensity, higher = more binding, comparable within an allelic series)"
same,binding signal,VENTX,"12.3 upbm affinity estimate (log intensity, higher = more binding, comparable within an allelic series)"
same,binding signal,HOXC10 [6],"12.5 upbm affinity estimate (log intensity, higher = more binding, comparable within an allelic series)"
same,binding signal,HOXB9 [7],"12.3 upbm affinity estimate (log intensity, higher = more binding, comparable within an allelic series)"
same,binding signal,HOXC9 [8],"12.9 upbm affinity estimate (log intensity, higher = more binding, comparable within an allelic series)"
same,binding signal,HOXC9 [9],"12.8 upbm affinity estimate (log intensity, higher = more binding, comparable within an allelic series)"
same,binding signal,HOXC10 [10],"12.3 upbm affinity estimate (log intensity, higher = more binding, comparable within an allelic series)"
same,binding signal,VAX1,"12.8 upbm affinity estimate (log intensity, higher = more binding, comparable within an allelic series)"
same,binding signal,HOXB9 [11],"12 upbm affinity estimate (log intensity, higher = more binding, comparable within an allelic series)"
same,binding signal,HOXC9 [12],"11.3 upbm affinity estimate (log intensity, higher = more binding, comparable within an allelic series)"
same,binding signal,HOXB6,"12.1 upbm affinity estimate (log intensity, higher = more binding, comparable within an allelic series)"
CAATTATG,binding signal,HOXB4,"13 upbm affinity estimate (log intensity, higher = more binding, comparable within an allelic series)"
same,binding signal,HOXB6,"11.7 upbm affinity estimate (log intensity, higher = more binding, comparable within an allelic series)"
CAATTAAG,binding signal,HOXB4,"13 upbm affinity estimate (log intensity, higher = more binding, comparable within an allelic series)"
same,binding signal,VENTX,"12.5 upbm affinity estimate (log intensity, higher = more binding, comparable within an allelic series)"
same,binding signal,VAX1,"13 upbm affinity estimate (log intensity, higher = more binding, comparable within an allelic series)"
same,binding signal,HOXA2 [1],"10.7 upbm affinity estimate (log intensity, higher = more binding, comparable within an allelic series)"
same,binding signal,HOXA2 [2],"12.2 upbm affinity estimate (log intensity, higher = more binding, comparable within an allelic series)"
same,binding signal,HOXB6,"11.8 upbm affinity estimate (log intensity, higher = more binding, comparable within an allelic series)"
TCAATTAA,binding signal,HOXB4,"13.3 upbm affinity estimate (log intensity, higher = more binding, comparable within an allelic series)"
same,binding signal,VENTX,"12.4 upbm affinity estimate (log intensity, higher = more binding, comparable within an allelic series)"
same,binding signal,VAX1,"13.3 upbm affinity estimate (log intensity, higher = more binding, comparable within an allelic series)"
same,binding signal,HOXA2 [1],"10.7 upbm affinity estimate (log intensity, higher = more binding, comparable within an allelic series)"
same,binding signal,HOXA2 [2],"12.4 upbm affinity estimate (log intensity, higher = more binding, comparable within an allelic series)"
same,binding signal,HOXB6,"11.9 upbm affinity estimate (log intensity, higher = more binding, comparable within an allelic series)"
CCAATTAA,binding signal,HOXB4,"13 upbm affinity estimate (log intensity, higher = more binding, comparable within an allelic series)"
same,binding signal,HOXB9 [3],"10 upbm affinity estimate (log intensity, higher = more binding, comparable within an allelic series)"
same,binding signal,VENTX,"12.9 upbm affinity estimate (log intensity, higher = more binding, comparable within an allelic series)"
same,binding signal,PAX4 [13],"11.8 upbm affinity estimate (log intensity, higher = more binding, comparable within an allelic series)"
same,binding signal,PAX4 [14],"12.3 upbm affinity estimate (log intensity, higher = more binding, comparable within an allelic series)"
same,binding signal,PAX4 [15],"10.6 upbm affinity estimate (log intensity, higher = more binding, comparable within an allelic series)"
same,binding signal,HOXC10 [10],"11.9 upbm affinity estimate (log intensity, higher = more binding, comparable within an allelic series)"
same,binding signal,PAX4 [4],"11.1 upbm affinity estimate (log intensity, higher = more binding, comparable within an allelic series)"
same,binding signal,VAX1,"13 upbm affinity estimate (log intensity, higher = more binding, comparable within an allelic series)"
same,binding signal,HOXB9 [11],"11.4 upbm affinity estimate (log intensity, higher = more binding, comparable within an allelic series)"
same,binding signal,HOXC9 [12],"11.1 upbm affinity estimate (log intensity, higher = more binding, comparable within an allelic series)"
same,binding signal,PAX4 [16],"11 upbm affinity estimate (log intensity, higher = more binding, comparable within an allelic series)"
same,binding signal,HOXA2 [1],"10.8 upbm affinity estimate (log intensity, higher = more binding, comparable within an allelic series)"
same,binding signal,HOXA2 [2],"12.2 upbm affinity estimate (log intensity, higher = more binding, comparable within an allelic series)"
same,binding signal,HOXB6,"11.9 upbm affinity estimate (log intensity, higher = more binding, comparable within an allelic series)"
GGCAATTA,binding signal,HOXB4,"13.1 upbm affinity estimate (log intensity, higher = more binding, comparable within an allelic series)"
same,binding signal,HOXB9 [3],"10.2 upbm affinity estimate (log intensity, higher = more binding, comparable within an allelic series)"
same,binding signal,HOXC9 [5],"12.6 upbm affinity estimate (log intensity, higher = more binding, comparable within an allelic series)"
same,binding signal,VENTX,"12.5 upbm affinity estimate (log intensity, higher = more binding, comparable within an allelic series)"
same,binding signal,HOXB9 [7],"11.8 upbm affinity estimate (log intensity, higher = more binding, comparable within an allelic series)"
same,binding signal,HOXC9 [9],"12.5 upbm affinity estimate (log intensity, higher = more binding, comparable within an allelic series)"
same,binding signal,HOXC10 [10],"12 upbm affinity estimate (log intensity, higher = more binding, comparable within an allelic series)"
same,binding signal,VAX1,"12.9 upbm affinity estimate (log intensity, higher = more binding, comparable within an allelic series)"
same,binding signal,HOXB9 [11],"11.5 upbm affinity estimate (log intensity, higher = more binding, comparable within an allelic series)"
same,binding signal,HOXA2 [1],"10.8 upbm affinity estimate (log intensity, higher = more binding, comparable within an allelic series)"
same,binding signal,HOXA2 [2],"12.5 upbm affinity estimate (log intensity, higher = more binding, comparable within an allelic series)"
same,binding signal,HOXB6,"12.2 upbm affinity estimate (log intensity, higher = more binding, comparable within an allelic series)"
CCAGGTCC,binding signal,HOXB4,"7.71 upbm affinity estimate (log intensity, higher = more binding, comparable within an allelic series)"
same,binding signal,VENTX,"8.06 upbm affinity estimate (log intensity, higher = more binding, comparable within an allelic series)"
same,binding signal,HOXA2 [1],"10.5 upbm affinity estimate (log intensity, higher = more binding, comparable within an allelic series)"
same,binding signal,HOXA2 [2],"7.25 upbm affinity estimate (log intensity, higher = more binding, comparable within an allelic series)"
CAATTACC,binding signal,HOXB4,"13 upbm affinity estimate (log intensity, higher = more binding, comparable within an allelic series)"
same,binding signal,VAX1,"12.8 upbm affinity estimate (log intensity, higher = more binding, comparable within an allelic series)"
same,binding signal,HOXB6,"11.8 upbm affinity estimate (log intensity, higher = more binding, comparable within an allelic series)"
TAATTAGA,binding signal,HOXB4,"13.5 upbm affinity estimate (log intensity, higher = more binding, comparable within an allelic series)"
same,binding signal,HOXB9 [3],"10.1 upbm affinity estimate (log intensity, higher = more binding, comparable within an allelic series)"
same,binding signal,VENTX,"13 upbm affinity estimate (log intensity, higher = more binding, comparable within an allelic series)"
same,binding signal,PAX4 [13],"12.2 upbm affinity estimate (log intensity, higher = more binding, comparable within an allelic series)"
same,binding signal,PAX4 [14],"12.8 upbm affinity estimate (log intensity, higher = more binding, comparable within an allelic series)"
same,binding signal,PAX4 [15],"11 upbm affinity estimate (log intensity, higher = more binding, comparable within an allelic series)"
same,binding signal,HOXC10 [10],"11.8 upbm affinity estimate (log intensity, higher = more binding, comparable within an allelic series)"
same,binding signal,PAX4 [4],"11.5 upbm affinity estimate (log intensity, higher = more binding, comparable within an allelic series)"
same,binding signal,VAX1,"13.8 upbm affinity estimate (log intensity, higher = more binding, comparable within an allelic series)"
same,binding signal,PAX4 [16],"11.5 upbm affinity estimate (log intensity, higher = more binding, comparable within an allelic series)"
same,binding signal,HOXA2 [1],"11 upbm affinity estimate (log intensity, higher = more binding, comparable within an allelic series)"
same,binding signal,HOXA2 [2],"13.1 upbm affinity estimate (log intensity, higher = more binding, comparable within an allelic series)"
same,binding signal,HOXB6,"12 upbm affinity estimate (log intensity, higher = more binding, comparable within an allelic series)"
AATTAGTG,binding signal,VENTX,"12.3 upbm affinity estimate (log intensity, higher = more binding, comparable within an allelic series)"
same,binding signal,PAX4 [13],"11.8 upbm affinity estimate (log intensity, higher = more binding, comparable within an allelic series)"
same,binding signal,PAX4 [14],"12.4 upbm affinity estimate (log intensity, higher = more binding, comparable within an allelic series)"
same,binding signal,PAX4 [15],"10.6 upbm affinity estimate (log intensity, higher = more binding, comparable within an allelic series)"
same,binding signal,PAX4 [4],"11.1 upbm affinity estimate (log intensity, higher = more binding, comparable within an allelic series)"
same,binding signal,VAX1,"12.8 upbm affinity estimate (log intensity, higher = more binding, comparable within an allelic series)"
same,binding signal,PAX4 [16],"11.1 upbm affinity estimate (log intensity, higher = more binding, comparable within an allelic series)"
same,binding signal,HOXA2 [1],"10.8 upbm affinity estimate (log intensity, higher = more binding, comparable within an allelic series)"
same,binding signal,HOXA2 [2],"12.2 upbm affinity estimate (log intensity, higher = more binding, comparable within an allelic series)"
